# Literature values in PubChem BioAssay AID977611.
# Hit rate of the full screen: of about 3,900 compounds, about 3,900 (100%) were called active. Cut-off not given; nearly all actives show Kd up to about 4200 µM. The set was probably picked from earlier hits. Some of the results follow. Peptide text beside a SMILES is read from it.
# Experiment: PubChem AID 977611
# Conditions: PDB protein-ligand complexes, literature Kd
compound,measurement,setting,value
O[C@@H]1[C@H](O)[C@@H](CO[P+](O)(O)O)O[C@H]1n1cnc2c(NC3CCCC3)ncnc21,Kd,"protein: 2'-deoxynucleoside 5'-phosphate N-hydrolase 1, DNPH1 (RCL), PDB entry 4kxl",0.6 µM (active)
CN(C)[C@@H](Cc1cnc[nH]1)C(=O)O,Kd,"protein: Histidine-specific methyltransferase EgtD, PDB entry 4pin",4 µM (active)
same,Kd,"protein: Histidine-specific methyltransferase EgtD, PDB entry 4pio",2 µM (active)
C=C1C/C=C/[C@H](OC)[C@H](OC(N)=O)C(=C)C[C@@H](C)[C@@H](O)[C@@H](OC)C[C@H](C)CC2=C(OC)C(=O)C(C)=C(NC1=O)C2=O,Kd,"protein: ATP-DEPENDENT MOLECULAR CHAPERONE HSP82, PDB entry 4as9",16.3 µM (active)
OCc1cn([C@H]2O[C@H](CO)[C@@H](O)[C@H](O)[C@@H]2O)nn1,Kd,"protein: Concanavalin-A ConA, PDB entry 4pf5",3.3 µM (active)
CCC(=O)O[C@H](CCOCc1ccccc1)[C@@H](C)[C@H](O)[C@@H](C)CCC(=O)[C@H](C)[C@H](OC(C)=O)[C@H](C)/C=C/N(C)C=O,Kd,"protein: Actin, alpha skeletal muscle, PDB entry 4k42",0.285 µM (active)
NC1N=C2NN=C(CC(=O)O)C(=O)C2C(=O)N1 (configuration not stated),Kd,"protein: Dihydropteroate Synthase, PDB entry 4dai",0.11 µM (active)
O=C1NC(=O)[C@H](Cc2ccccc2)N1,Kd,"protein: Mhp1, PDB entry 2JLO",54 µM (active)
O=C1N=C(Cc2cccc(Br)c2)C(=O)N1,Kd,"protein: nucleobase-cation-symport-1 family hydantoin transporter Mhp1, PDB entry 4d1c",2 µM (active)
CCCCCCCCC(=O)c1cc(O)c(O)c(O)c1,Kd,"protein: Nuclear receptor subfamily 4 group A member 1, PDB entry 4jgv",0.27 µM (active)
C[C@]12CC(=O)[C@H]3[C@@H](CCC4=CC(=O)CC[C@@]43C)[C@@H]1CC[C@@H]2C(=O)CO,Kd,"protein: Phospholipase A2 VRV-PL-VIIIa, PDB entry 4qf7",0.0025 µM (active)
H-QQHHLGGAKQAGDV-OH,Kd,"protein: FIBRONECTIN-BINDING PROTEIN A, PDB entry 4b60",3.7 µM (active)
H-GALGGAKQAGAV-OH,Kd,"protein: Clumping factor A (ClfA), PDB entry 2vr3",10.5 µM (active)
H-KSAVTTVVNP-OH,Kd,"protein: Integrin beta-1-binding protein 1, PDB entry 4dx9",5 µM (active)
H-LESKPYNPFEEEEED-OH,Kd,"protein: C-terminal domain of EH domain-containing protein 1, PDB entry 2ksp",57 µM (active)
H-FNYESTGPFTAK-OH,Kd,"protein: EH domain-containing protein 1 C-terminal domain, PDB entry 2kfh",2400 µM (active)
H-FNYESTNPFTAK-OH,Kd,"protein: EH domain-containing protein 1 C-terminal domain, PDB entry 2kff",245 µM (active)
H-FNYESTDPFTAK-OH,Kd,"protein: EH domain-containing protein 1 C-terminal domain, PDB entry 2kfg",1200 µM (active)
COC1=CC=C2CC3C4CC5OCOC5CC4CCN3C[C@H]2[C@@H]1OC (some centres not stated),Kd,"protein: Putative regulatory protein, PDB entry 3vw2",17.9 µM (active)
Cc1cc2c([nH]1)NC(=O)N([C@@H]1O[C@H](CO)[C@@H](O)[C@H]1O)C2,Kd,"protein: NupC family protein CNT-7C8C, PDB entry 4pd8",0.94 µM (active)
CC[C@H](C)[C@H](NC(=O)[C@H](CC(=O)O)NC(=O)[C@@H](N)CC(=O)O)C(=O)N[C@@H](CO[P+](O)(O)O)C(=O)N[C@@H](CC(C)C)C(=O)N[C@@H](CC(C)C)C(=O)N[C@@H](CCCCN)C(=O)O,Kd,"protein: human GGA1(Golgi-localizing, ?-adaptin ear homology domain, ARF-interacting) VHS domains, PDB entry 1ujk",0.27 µM (active)
H-DDISLLK-OH,Kd,"protein: human GGA1(Golgi-localizing, ?-adaptin ear homology domain, ARF-interacting) VHS domains, PDB entry 1ujj",0.8 µM (active)
Cc1nc2ccccc2c(-c2ccc3c(c2)CCCO3)c1[C@H](OC(C)(C)C)C(=O)O,Kd,"protein: Integrase IN CCD (H171T mutant), PDB entry 4tsx",10.3 µM (active)
CN(C)Cc1c[nH]c2c(CCCO)cccc12,Kd,"protein: Phospholipase A2 VRV-PL-VIIIa, PDB entry 4qgd",0.037 µM (active)
H-TNEFYA-OH,Kd,"protein: the PDZ Tandem of Syntenin 1, PDB entry 1ybo",160 µM (active)
C[C@H](N)C(=O)N[C@@H](CO[P+](O)(O)O)C(=O)N[C@@H](CCC(N)=O)C(=O)N[C@@H](CCC(=O)O)C(=O)N[C@@H](Cc1ccc(O)cc1)C(=O)O,Kd,"protein: Mediator of DNA damage checkpoint protein 1(MDC1/NFBD1), PDB entry 2azm",2.2 µM (active)
H-TNLYML-OH,Kd,"protein: E. coli UDP-N-acetylglucosamine acyltransferase (LpxA), PDB entry 4j09",17 µM (active)
H-DAEFRA-OH,Kd,"protein: 3D6 FAB ANTIBODY, PDB entry 4onf",0.0012 µM (active)
H-TYKFFEQ-OH,Kd,"protein: adaptor protein complex 4 (AP-4) mu4 subunit C-terminal domain D190A mutant, PDB entry 4mdr",40.6 µM (active)
Oc1ccc(F)cc1O,Kd,"protein: Protocatechuate 3,4-dioxygenase alpha chain 3,4-PCD, PDB entry 4whq",75 µM (active)
same,Kd,"protein: Protocatechuate 3,4-dioxygenase alpha chain 3,4-PCD, PDB entry 4whr",75 µM (active)
same,Kd,"protein: Protocatechuate 3,4-dioxygenase alpha chain 3,4-PCD, PDB entry 4whs",75 µM (active)
CSCC[C@H](NC(=O)[C@@H](N)CC(=O)O)C(=O)N[C@@H](Cc1ccc(O)cc1)C(=O)N[C@@H](C)C(=O)O (H-DMYA-OH),Kd,"protein: E3 ubiquitin-protein ligase RNF31 HOIP PUB Domain, PDB entry 4p0b",0.29 µM (active)
H-MFAAFDYIA-OH,Kd,"protein: 3-phosphoinositide-dependent protein kinase 1 PDK1, PDB entry 4rrv",0.04 µM (active)
Cc1ccc(-c2cc3c(NC([P+](O)(O)O)[P+](O)(O)O)ncnc3s2)cc1,Kd,"protein: Farnesyl pyrophosphate synthase, human FPPS, PDB entry 4lpg",55.6 µM (active)
Cc1ccc(-c2cc3c(NC[P+](O)(O)O)ncnc3s2)cc1,Kd,"protein: Farnesyl pyrophosphate synthase, human FPPS, PDB entry 4lph",9.2 µM (active)
N#Cc1c(Oc2ccc(F)c(NC(=O)Cc3cccc(C(F)(F)F)c3)c2)ccc2nc(NC(=O)C3CC3)sc12,Kd,"protein: Serine/threonine-protein kinase B-raf, PDB entry 4ksp",0.0016 µM (active)
